# Mtb hypoxia rep = reduces hypoxia-regulated biosensor signal in M. tuberculosis. AID 1159583. M. tuberculosis hypoxia-regulated fluorescent reporter, fluorescence. 300,000 tested, 0.1% active. fluorescence inhibition, % (no concentration beside the values); in the data active means fluorescence inhibition mostly above about 23%, no sharp cut-off; inactive means mostly below about 17%
# CCHFV vOTU inh = blocks the CCHF virus ovarian tumor domain protease. CCHFV vOTU protease, Pep-AMC fluorescence. inhibition, % at 11.5 µM. 370,000 tested, 0.55% active. AID 651958; in the data active means inhibition above about 30%
# RecA intein inh = Mtb RecA intein splicing inhibition. cell-free RecA intein splicing, fluorescence. AID 2221. inhibition, % (concentration not given with the values). P9WHJ3. 290,000 tested, 0.75% active; in the data active means inhibition above about 30%; inconclusive means no clear call, values can overlap the other calls
# Target sequence (P9WHJ3 whole entry, looked up): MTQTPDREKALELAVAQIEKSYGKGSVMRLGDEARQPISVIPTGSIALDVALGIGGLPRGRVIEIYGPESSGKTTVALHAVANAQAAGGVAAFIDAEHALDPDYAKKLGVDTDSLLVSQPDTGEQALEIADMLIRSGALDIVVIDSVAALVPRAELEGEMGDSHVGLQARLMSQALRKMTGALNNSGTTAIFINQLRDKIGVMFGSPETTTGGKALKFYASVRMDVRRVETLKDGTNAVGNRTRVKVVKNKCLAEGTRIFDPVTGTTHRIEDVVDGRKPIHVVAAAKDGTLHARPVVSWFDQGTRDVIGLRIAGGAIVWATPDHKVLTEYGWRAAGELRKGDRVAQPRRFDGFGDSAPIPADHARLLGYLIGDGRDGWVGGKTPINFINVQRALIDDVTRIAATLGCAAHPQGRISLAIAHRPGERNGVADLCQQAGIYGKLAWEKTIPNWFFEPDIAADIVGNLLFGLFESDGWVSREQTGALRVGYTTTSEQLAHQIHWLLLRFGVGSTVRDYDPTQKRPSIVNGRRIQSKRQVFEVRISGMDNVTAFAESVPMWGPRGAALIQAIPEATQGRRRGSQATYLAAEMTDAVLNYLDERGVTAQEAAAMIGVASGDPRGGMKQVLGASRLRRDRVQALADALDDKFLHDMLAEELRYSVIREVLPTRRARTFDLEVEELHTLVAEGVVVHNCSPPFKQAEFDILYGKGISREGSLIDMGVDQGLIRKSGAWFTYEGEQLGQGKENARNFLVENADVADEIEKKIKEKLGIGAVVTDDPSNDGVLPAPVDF
# Mtb betalactam = beta-lactam sensitization of Mtb H37Rv. M. tuberculosis H37Rv growth with meropenem, percent inhibition. inhibition, % at 25 µM. 330,000 tested, 0.27% active. AID 434955;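 further: growth measured after seven days incubation then overnight dye step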
# PfHsp40 rescue = restores yeast growth despite PfHsp40 toxicity. S. cerevisiae expressing PfHsp40, growth rescue, ATP luminescence. growth rescue, % at 12.5 µM. 340,000 tested, 0.68% active; in the data active means growth rescue above about 28%, passing the limit was not always enough; inconclusive means no clear call, values can overlap the other calls;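 further: yeast W303a lacking pdr1 and pdr3 grown in galactose medium; growth measured after three days at 30 °C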
# GFP chromo cs = counter-screen: blocks GFP chromophore formation; shares compounds with RecA intein inh; cell-free GFP chromophore formation, fluorescence; EC50, µM; 2,100 tested, 83% active; AID 434968
# Numbers stand for hits; - = inactive; ? = inconclusive; . = no result shown. Hits are enriched below; roughly 1.7% of the tested compounds scored in any of these assays. Unless noted, how the calls were made is not given here.
SMILES,Mtb hypoxia rep,CCHFV vOTU inh,RecA intein inh,Mtb betalactam,PfHsp40 rescue,GFP chromo cs
CC(=O)NC(c1ccccc1)c1cccnc1 (stereo unspecified),-,-,-,-,-,.
CCOC(=O)C1CCN(Cc2cc(C(C)C)c(O)c(C(C)C)c2)CC1,-,-,59.0,-,-,-
O=C(CCl)N1CCN2C(=O)c3ccccc3C12c1ccc(Cl)cc1 (stereo unspecified),-,-,83,-,-,4.2
CCOC(=O)c1ccc(NC(=O)Cn2ncc(Cl)c(Cl)c2=O)cc1,36.5,-,62.1,-,34.3,12.9
O=C(Nc1cccc(Cl)c1)Nc1cccc(Cl)c1,-,-,.,-,-,.
CCOC(=O)c1c(NC(=S)N2CCCCC2)sc2c1CCN(C(=O)OCC)C2,.,-,33.3,-,.,25.2
Cc1cc(C)cc(Nc2nc3ccc(C)cc3n3cnnc23)c1,-,-,-,-,-,.
Cc1ccc(S(=O)(=O)N2CCN(CC(=O)NN=Cc3cc([N+](=O)[O-])ccc3Cl)CC2)cc1,-,.,.,.,.,.
O/N=C/c1cc(Br)ccc1OCc1ccc(F)cc1,.,-,-,-,-,.
Cc1ccc(C(=O)/C=C/c2ccccc2[N+](=O)[O-])cc1,-,-,-,-,-,.
O=C(O)CCCN1C(=O)/C(=C\C(Cl)=C\c2ccccc2)SC1=S,-,-,46.4,-,-,-
COc1ccc(NC(=O)CSc2c3c(nc4cc(Cl)ccc24)CCCC3)cc1OC,-,-,-,-,-,29.1
Oc1c(Br)cc(Br)cc1Br,-,-,.,-,-,.
Cc1cc(-c2[nH]nc3c2C(c2ccc(Cl)cc2)C(C#N)=C(N)O3)c(C)s1 (stereo unspecified),.,-,77.5,-,-,22.6
CN1CCN2c3ccc(N)cc3CC3(C(=O)NC(=O)NC3=O)C2C1 (stereo unspecified),-,-,55.2,.,.,-
O=C(Cc1ccccc1)N1CCN(CC=Cc2ccccc2)CC1,-,.,.,.,.,.
Clc1ccc(-n2nnnc2Sc2ncnc3sccc23)cc1,.,-,38.5,-,-,10
O=C(Cn1ncc2c3ccccc3n(Cc3ccc(F)cc3)c2c1=O)N1CCC2(CC1)OCCO2,-,.,-,-,?,.
CCCCC[n+]1ccn(C2=C([O-])c3ccccc3C(=O)/C2=N\S(=O)(=O)c2ccccc2)c1,-,-,-,-,-,.
CC(C=NNC(=O)c1c(Br)cnn1C)=Cc1ccccc1,-,.,.,.,.,.
CCNc1ccc(C(=O)NN=Cc2c(C)nn(-c3ccccc3)c2N2CCCC2)cc1[N+](=O)[O-],-,.,.,.,.,.
CCOC(=S)SCC(=O)Nc1nc(-c2ccc(Br)cc2)cs1,-,-,-,-,-,.
NC1=NCC(CC2CCCCC2)N1CCc1cc(C(F)(F)F)cc(C(F)(F)F)c1 (stereo unspecified),-,.,.,.,.,.
Nc1c(-c2ccccc2)c(CSc2nc3ccccc3[nH]2)nn1-c1cccc(Cl)c1,.,-,36.6,-,-,11.4
CCN1CC2C3C(=O)N(Cc4ccccc4)C(=O)C3[C@](C)(C1=O)N2C(=O)c1ccc(F)cc1 (stereo partly specified),-,.,.,.,.,.
SMILES,Mtb hypoxia rep,CCHFV vOTU inh,RecA intein inh,Mtb betalactam,PfHsp40 rescue,GFP chromo cs
COc1ccc(N2CCN(C(=O)c3ccc(Oc4ccc(C(F)(F)F)cn4)cc3)CC2)cc1,-,-,31.1,-,-,-
Cc1ccc(C2C(C#N)=C(N)Oc3n[nH]c(C)c32)cc1 (stereo unspecified),-,-,77.4,-,-,18.8
CC(C)(C)c1cc[n+](C2=C([O-])c3ccccc3C(=O)/C2=N\S(=O)(=O)c2ccccc2)cc1,-,-,50.0,-,.,16.5
CC(CC(=O)N(C(C)C)C(C)C)=NNC(=O)c1ccccc1Br,-,.,.,.,.,.
Cc1ccc(-n2nc(C)c3c2OC(N)=C(C#N)C3c2ccc(C)o2)cc1 (stereo unspecified),-,-,80,-,-,17
CC(=O)Nc1ccc(SCC(C)CN2CCC(C(C)(C)C)CCC2=O)cc1 (stereo unspecified),-,.,.,.,.,.
O=C1CCN(S(=O)(=O)c2ccccc2)N1,-,-,43.4,-,-,32.8
O=C(Cc1cc(=O)[nH][nH]1)N/N=C/C(Cl)=C/c1ccccc1,.,-,81.3,-,-,5.98
COc1cc(NCCCCCCCN)c2ncccc2c1,-,.,72.1,-,-,5.23
O=C(O)c1ccc(NC2=C(Cl)C(=O)c3ccccc3C2=O)cc1,-,-,97.7,-,-,2.15
COc1ccccc1NC1=C(N2CCCCC2)C(=O)c2ccccc2C1=O,-,.,79,-,-,17
COc1ccc(NC(=O)CSc2nc3c(cc2C#N)CN(C)CC3)cc1,-,-,-,-,-,.
CCOc1cc(C(c2c(C)[nH][nH]c2=O)c2c(C)[nH][nH]c2=O)ccc1OC(=O)c1cccc([N+](=O)[O-])c1,-,-,92.1,-,-,0.441
Cc1ccc(/C=C2/SC(=S)N(CCCC(=O)Nc3ccc(O)cc3)C2=O)cc1,-,-,-,.,-,.
CCOC(=O)c1nnc(-c2ccc(C)cc2)nc1Sc1ccccc1Cl,.,-,-,-,-,.
Cc1[nH]n(-c2ccccc2)c(=O)c1/C=N/NC(=O)c1ccc(O)cc1O,.,.,41,-,52,2.8
COc1cc(C=NNC(N)=O)cc(Br)c1OCc1ccccc1C,-,.,.,.,.,.
CN1CCN(Cc2cc(=O)oc3ccc(Cl)cc23)CC1,-,-,48,-,-,-
Cc1nc2ccccn2c1C(=O)NN=Cc1ccc(F)cc1,-,.,.,.,.,.
CC(=O)NCCn1c(SCc2ccccc2C)nc2ccccc2c1=O,-,-,32,?,-,-
CC1=NNC(=O)C1C(c1ccc(Cl)cc1)C(C#N)C#N (stereo unspecified),.,-,84.8,-,.,11.2
CC(C)C1COC(c2cccc(C3=NC(C(C)C)CO3)c2)=N1 (stereo unspecified),-,.,.,.,.,.
CC1=NN(c2ccc(C)cc2C)C(=O)C1C(c1cccc(O)c1)C1C(=O)N(c2ccc(C)cc2C)N=C1C (stereo unspecified),.,-,97.0,-,-,1.4
O=C(c1c[nH]c(C(=O)C(Cl)(Cl)Cl)c1)c1ccccc1Cl,-,-,32,-,-,25
NNc1n[nH]c(=S)n1N,.,-,78.2,-,-,-
COc1ccc(C(=O)Nc2ccc(O)c3ccccc23)cc1OC,-,-,98.4,-,-,15.2
COc1ccc(Nc2ccc(Nc3ccc(OC)cc3)nn2)cc1,-,-,-,-,-,.
NC(=O)c1ccccc1NC=CC(=O)c1cccs1,-,.,.,.,.,.
